Test results reported in PubChem BioAssay AID1508600 (Functional Genomics Laboratory (NCATS/FGL), 2020).
Out of some 53,000 sequences screened, about 3,700 (7%) were called active.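 The calls were made as follows: active = gene knockdowns whose robust z-score for IL-1 alpha signal is at least 2 or at most -2, so actives lie on both sides; inactive = the rest.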 The full list was thinned out, with actives kept by preference.

Test: Components of the Cytosolic LPS Sensing Pathway: Gene Identification via Genome-wide siRNA Screen;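 also: robust z of the log signal after scaling to non-targeting control siRNA wells of the plate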
Settings: RAW264.7 macrophages, IL-1a HTRF, actives lie on both sides, screened at 100 nM (by protocol), cells primed 5 h with Pam3CSK4 first
Procedure, shortened: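 Mouse macrophage line RAW264.7 is transfected with siRNA (100 nM final), grown 48h, primed with TLR ligand Pam3CSK4 5 h and given intracellular LipidA 24 h. IL-1a in supernatant is read by HTRF and viability by luminescence.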

z-score, inactive:
GGACAGUGAAGAGGAUUCCTT against Anapc15 -0.988
GGAUAACUCCUUAUUUAACTT against Teddm3 1.25
CGGUGAUAACAGACAUUAATT against Aldh8a1 -0.561
GGCUCUUGAUACGAAUGUATT against Aadac -0.44
GGAAAUCUAUUUCAUUGACTT against Zcchc10 0.956
GGAAUGUCGAAGAAAAUGCTT against Adam15 -0.197
GGUACCAUUCGUUCAAACCTT against 3830406C13Rik 0.416
GGUUUUUGUGGCUGAUCUUTT against Zfp711 -0.545
GGUAAAGCAAGAGAGUAUUTT against Hccs -0.629
GGCAGAAAGUAAAUCCGUGTT against Exoc3l4 -1.22
GGAGAGGAACAGGAACAGATT against Ankrd9 0.557
UCUCAUUGCAAUUCUGGGATT against Olfr675 0.566
GUUGGUAGAUUCAGUUUUCTT against Vmn1r89 1.88
GGCUUCUUCACUGAAAUUCTT against 1700074P13Rik -1.1
GGUGAUGAAGAGGUUCCCUTT against Fzd4 -0.868
CGCAUCAUAUUCUGAUUCCTT against Rmnd5b 0.138
GGAUAUUCCUGGACUGACATT against Rps6 -0.996
GGCAUAUUCCGUUUUUAAATT against Pafah1b1 -1.09
GGCAGAAAGAAAUUGAGAATT against Trim42 -0.655
GGAGUUUCAACUCUUCUUCTT against Necab2 -0.576
GGAAUGCUUAAAGCUUUAATT against Clasp2 0.353
GUUUUUCAUACAGUAGUAGTT against Vmn1r27 0.42
CCGUGAUCUUAAACCCUCUTT against Mapk7 -0.988
CCAAUAUCUCCAAAUAGAATT against Atp8b1 -0.974
GGUACGACUUGGAAGAAAUTT against Rock2 -0.415
GGUGAUCAGCAUGGUGGGUTT against Pold1 0.208
GGUGGUUCUCAGCUGUGUATT against Arhgef18 -1.08
CCGCCUCGUACAUGAUAUUTT against Mrgpra2b 0.653
CCUGUCCUGAUGGUGAAACTT against Serpinb3c 0.619
GGUUCAACACGAUGUUCGATT against Nr1i2 0.162
CGACUCCAUGUGGACUUAUTT against Gca -1.16
CCGAGGUUGUGAAACGAUGTT against Trp63 -1.47
CGUGAUUUCAGUGAGGGUGTT against Tarsl2 0.996
GGAGUCCUUUCGUUCUAUCTT against Rab2a -0.319
GGAAAGAGAACAUAAAAGATT against Pla2g4a -0.995
GGCACAAAAGAAGAAGAUGTT against Retsat -1.7
CCCUAAAAGACAAAGUGCUTT against Cmtm3 0.877
GGGAAAUUUACAGAAAGUGTT against Igtp 0.956
GGUGAAAAGCAGCUAACAATT against Fam135a -1.6
GGAAUAGGACCUAUGUCUGTT against Nr2e1 -0.455
GGAAACCAUCAUGAAGAAATT against Siae -0.127
GGUGACACCCAGAAUGAGCTT against Htatsf1 1.81
GGAUCUCAAUGUUCACUUGTT against Bpifb2 -0.817
GGUUAUCAUCUUGUGAAAATT against Srpk1 -0.628
GGCUGAGAAACUGGAUGAATT against Rem1 -0.143
GCUCAUUCGUCCUCACAGUTT against Olfr312 -1.11
CCAUCAGGUUUAAGUCGUATT against Vps36 -0.698
GGAUAACCGCCAAUAAAAATT against Msantd3 0.255
CCUACCCUAACCAUUACACTT against Enpp5 -0.267
CCCAAGAAGUUUUAUUCUGTT against Zbbx -0.221
GGAGUUCUUCACGCGUAACTT against G6pd2 0.599
GGCAACUUGGGAGUUUCACTT against Kcnab1 1.41
GGAAAUGUUGAAUCUUGCUTT against Mfsd4a 0.0725
GCUUACCAGAUUGUAUGUATT against Mrgpra1 0.533
GGAUCAAAAAAAAACUGGATT against Sinhcaf 1.19
CCCACUAAGGAACAAAUUGTT against Tex24 0.297
GCCGCACCGAAAGUGAAAUTT against Copz2 -0.391

z-score, active:
GUUGUAUUUCUUUGUCCUCTT against Olfr1097 2.21
GGUAGAACAACAGAACAAUTT against Myo5b 2.9
GCUCCGUGUUGACUCAAAATT against Foxg1 2.46
UCUGUGGACCAGGAUUUGGTT against Pcsk1n -2.8
GGACUACAUGCUCACGUUATT against Ccm2 2.07
GGAUAUGCAGUGGAACUAUTT against Heph -2.13
GCUACGGACCAUGUUCAAGTT against Nxpe4 2.93
CCGAGGAGAACACUUGUAGTT against Opn4 -2.54
GGUUAUUAUGACCAAGAAATT against Sf3b1 -2.71
CCUCCUACUGUUUAAUGUUTT against Exd2 2.47
GGCAAAAGCGAAGAAUUUATT against E2f5 2.69
GCAUGGUAUCAGGUACAUATT against Med9 2.2
